Measurements from PubChem BioAssay (EPA / NIEHS).
Records with an inconclusive call do not appear. Some compounds were tested as several samples or in several runs, with calls that do not always agree. The source made the active and inactive calls. Rule for the calls, unless noted: active = hit-call score of the fitted dose curve at least 0.9, where 1 is the maximum; inactive = score below 0.9.

Legend:
[1] = molecular target: Nucleoli Translocation, AR (gene 367) (UniProt P10275); experiment: UPITT_HCI_U2OS_AR_TIF2_Nucleoli_Antagonist: University of Pittsburgh U2OS Androgen Receptor-Transcriptional Intermediary Factor 2 (AR-TIF2) Antagonism High Content Imaging Assay for Nucleoli Translocation (AID 2283997; active = hit-call score of the fitted dose curve at least 0.9, where 1 is the maximum)
Procedure, shortened: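 Antagonism is read as loss of nucleolar AR-RFP signal relative to DHT, imaged in U2OS cells also carrying GFP-TIF2. Compounds screened at 20 uM final, 0.2% DMSO; primary actives retested in triplicate.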

[2] = molecular target: Nucleoli Translocation, AR (gene 367) (UniProt P10275); experiment: UPITT_HCI_U2OS_AR_TIF2_Nucleoli_Agonist: University of Pittsburgh U2OS Androgen Receptor-Transcriptional Intermediary Factor 2 (AR-TIF2) Agonism High Content Imaging Assay for Nucleoli Translocation (AID 2283998; active = hit-call score of the fitted dose curve at least 0.9, where 1 is the maximum)
Procedure, shortened: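 Red-tagged human androgen receptor co-expressed with GFP-tagged TIF2 serves as the binding reporter. Primary testing used 20 uM final (0.2% DMSO); follow-up dose response covered 0.195 to 50 uM final (0.5% DMSO).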

[3] = molecular target: Ratio of Nucleoli Translocation and Cytoplasm, AR (gene 367) (UniProt P10275); experiment: UPITT_HCI_U2OS_AR_TIF2_Nucleoli_Cytoplasm_Ratio_Antagonist: University of Pittsburgh U2OS Androgen Receptor-Transcriptional Intermediary Factor 2 (AR-TIF2) Antagonism High Content Imaging Assay for Ratio of Nucleoli Translocation and Cytoplasm (AID 2283999; active = hit-call score of the fitted dose curve at least 0.9, where 1 is the maximum;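 note: antagonists lower the DHT-driven ratio of nucleolar to cytoplasmic red signal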)
Procedure, shortened: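 Read-out is the ratio of nucleolar to cytoplasmic AR-RFP fluorescence, imaged by high-content microscopy in U2OS cells coexpressing TIF2-GFP. Single-point 20 uM screen, triplicate confirmation, then 0.195–50 uM dose response; activity referenced to DHT baseline.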

[4] = molecular target: Ratio of Nucleoli Translocation and Cytoplasm, AR (gene 367) (UniProt P10275); experiment: UPITT_HCI_U2OS_AR_TIF2_Nucleoli_Cytoplasm_Ratio_Agonist: University of Pittsburgh U2OS Androgen Receptor-Transcriptional Intermediary Factor 2 (AR-TIF2) Agonism High Content Imaging Assay for Ratio of Nucleoli Translocation and Cytoplasm (AID 2284000; active = hit-call score of the fitted dose curve at least 0.9, where 1 is the maximum;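 note: hits raise the red nucleolar to cytoplasm ratio above vehicle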)
Procedure, shortened: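 Compounds tested at 20 uM final in primary screen (0.2% DMSO) and 0.195-50 uM final in dose-response (0.5% DMSO). Imaging of human U2OS cells bearing RFP-AR and GFP-TIF2; endpoint is nucleoli/cytoplasm red signal ratio, positive direction relative to DMSO.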

[5] = CCTE_Mundy_HCI_hN2_NOG_NeuriteLength: CCTE's Neurite Outgrowth Assay in human hN2 cells for Neurite Length, Mundy Lab (AID 2284220; active = hit-call score of the fitted dose curve at least 0.9, where 1 is the maximum)
Procedure, shortened: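 Plate hNP1-derived neurons, then add chemical 2 h later as a 1/10 dilution. Stain with anti-βIII-tubulin then Alexa Fluor-488 secondary, and image automatically to measure neurite length.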

[6] = CCTE_Mundy_HCI_hN2_NOG_NeuronCount: CCTE's Neurite Outgrowth Assay in human hN2 cells for Neuron Count, Mundy Lab (AID 2284221; active = hit-call score of the fitted dose curve at least 0.9, where 1 is the maximum)
Procedure, shortened: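 Read-out is the number of betaIII-tubulin-positive neurons imaged by automated high-content analysis, with DMSO as negative control.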

[7] = CCTE_Shafer_MEA_acute_spike_number: CCTE's Neural Acute Assay for Total Number of Spikes, Shafer Lab (AID 2284008);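 for AC50: curve fitted for decrease in spike count so AC50 reflects inhibitors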
Procedure, shortened: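 Cortical neurons from rat, matured to DIV 13 or 15 on microelectrode arrays, are recorded at 37 C before and during 40-min exposure to 0.03-40 uM compound. Wells need >/= 10 active electrodes.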

[8] = CCTE_Shafer_MEA_acute_firing_rate_mean: CCTE's Neural Acute Assay for Mean Firing Rate, Shafer Lab (AID 2284009);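 note: analyzed for loss of signal so actives lower firing rate relative to DMSO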
Procedure, shortened: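 Primary rat cortical neurons on 16-electrode MEA wells were exposed on DIV 13 or 15 to compound (0.03-40 uM). Spike counts per recording time, averaged over electrodes, were compared between 40-min baseline and 40-min post-exposure recordings as percent change.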

[9] = CCTE_Shafer_MEA_acute_burst_number: CCTE's Neural Acute Assay for Single-Electrode Bursts, Shafer Lab (AID 2284013)
Procedure, shortened: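 Primary rat cortical neurons on 16-electrode MEA wells, DIV 13 or 15, exposed to compound (0.03-40 uM; ≥3 wells); 40-min recordings at 37 C before and after treatment. Burst count expressed as percent change from baseline, DMSO as negative control.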

[10] = CCTE_Shafer_MEA_acute_burst_duration_mean: CCTE's Neural Acute Assay for Mean Burst Duration, Shafer Lab (AID 2284014);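 note: hits are decreases in mean burst duration relative to DMSO controls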
Procedure, shortened: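 Mean burst duration was compared between a 40 min baseline and a 40 min recording in the presence of compound (0.03-40 uM, 37 C), giving percent change per well. Cultures were rat cortical neurons at DIV 13 or 15; wells needed ≥10 active electrodes.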

[11] = CCTE_Shafer_MEA_acute_per_burst_spike_number_mean: CCTE's Neural Acute Assay for Average Number of Spikes Per Burst, Shafer Lab (AID 2284015);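 note: hits are decreases in mean spikes per burst versus baseline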
Procedure, shortened: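 We recorded spontaneous network firing of rat cortical neurons for 40 min before and 40 min during exposure to compound at 0.03-40 uM, at 37 C. Spikes were detected adaptively at 8x rms noise, and the change in average spikes per burst was fitted against DMSO.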

[12] = CCTE_Shafer_MEA_acute_interburst_interval_mean: CCTE's Neural Acute Assay for Mean Interburst Interval, Shafer Lab (AID 2284016);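 note: percent change of mean interburst interval versus each well's own pre-dose baseline; curves fitted for decrease in interburst interval relative to DMSO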
Procedure, shortened: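 MEA recording of spontaneous network bursting in primary rat cortical cultures; mean interburst interval was compared before and after a 40-min compound exposure (0.03-40 uM) and expressed as percent change, relative to DMSO.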

[13] = CCTE_Shafer_MEA_acute_burst_percentage_mean: CCTE's Neural Acute Assay for Percentage of Spikes in a Burst, Shafer Lab (AID 2284017);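 for AC50: curve fitted for loss of signal so potency reflects decreased burst percentage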
Procedure, shortened: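 Compounds were tested at 0.03-40 uM on primary rat cortical neuron networks grown over microelectrodes, with at least three wells per compound. Spontaneous firing was recorded for 40 min before and 40 min after dosing, and the change in burst percentage was computed per well.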

[14] = CCTE_Shafer_MEA_acute_burst_percentage_std: CCTE's Neural Acute Assay for Standard Deviation of Burst Percentage, Shafer Lab (AID 2284018);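 note: fitted in the negative direction so actives lower burst percentage SD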
Procedure, shortened: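 Value is percent change from baseline in the across-electrode SD of spikes-in-bursts percentage, wells with >/= 10 active electrodes. Acute 40-min exposure to 0.03-40 uM on DIV 13 or 15 rat cortical cultures, recorded at 37 C after 40-min baseline.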

[15] = CCTE_Shafer_MEA_acute_per_network_burst_spike_number_mean: CCTE's Neural Acute Assay for Average Number of Spikes in a Network Burst, Shafer Lab (AID 2284019);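 for AC50: curve fitted for loss of signal so actives reduce spikes per network burst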
Procedure, shortened: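 Percent change from baseline in mean spikes per network burst, spikes detected at 8x rms noise. Each compound at 0.03-40 uM in at least three wells of rat cortical cultures, recorded 40 min before and 40 min during exposure.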

[16] = CCTE_Shafer_MEA_acute_per_network_burst_spike_number_std: CCTE's Neural Acute Assay for Standard Deviation of Number of Spikes in a Network Burst, Shafer Lab (AID 2284020);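 note: fitted for decrease in spike-number SD versus DMSO so actives lower it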
Procedure, shortened: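 Endpoint: percent change from 40 min baseline in standard deviation of spikes per network burst, after 40 min compound exposure (0.03-40 uM, 37 C). Cortical rat neurons on MEA at DIV 13 or 15; spikes detected at 8x rms noise, 300-5000 Hz band-pass.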

[17] = CCTE_Shafer_MEA_acute_per_network_burst_electrodes_number_mean: CCTE's Neural Acute Assay for Mean Number of Electrodes in a Network Burst, Shafer Lab (AID 2284021);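 note: curves fitted for decreases only so hits reduce electrodes per burst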
Procedure, shortened: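 Cultures of rat cortex neurons were exposed on DIV 13 or 15 to compounds at 0.03-40 uM in at least three wells each. Activity over 40 min before and 40 min after exposure at 37 C gave the percent change in electrodes per network burst.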

[18] = CCTE_Shafer_MEA_acute_network_burst_percentage: CCTE's Neural Acute Assay for Percentage of Network Bursts, Shafer Lab (AID 2284022);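 note: curves fitted for loss so actives lower network burst percentage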
Procedure, shortened: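 Cortical neurons from rat were grown over microelectrode arrays and used on day 13 or 15 in vitro. Wells with at least 10 active electrodes received test chemical at 0.03-40 uM. Activity during 40 min of exposure was compared with the preceding 40-min baseline.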

[19] = CCTE_Shafer_MEA_acute_cross_correlation_HWHM: CCTE's Neural Acute Assay for Cross Correlation at Half Width at Half Maximum, Shafer Lab (AID 2284026);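 note: percent change per well from pre-dose baseline in spike cross-correlogram half width; hits are a decrease in cross-correlogram half width relative to DMSO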
Procedure, shortened: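 Primary cortex (rat), MEA, DIV 13/15; compound 0.03-40 uM; 40 min pre + 40 min post at 37 C; spike threshold 8x rms; wells need ≥10 active electrodes; endpoint = % change in cross-correlogram HWHM vs baseline, DMSO negative control.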

[20] = CCTE_Shafer_MEA_acute_synchrony_index: CCTE's Neural Acute Assay for Synchrony, Shafer Lab (AID 2284027);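 note: network synchrony index of spontaneous spiking in primary rat cortical neurons on MEAs; fitted for loss of signal so actives lower synchrony relative to DMSO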
Procedure, shortened: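 Rat cortical cultures, DIV 13/15; spikes detected at 8x rms noise, 300-5000 Hz band-pass. Compound 0.03-40 uM, ≥3 wells; 40-min pre- and post-exposure recordings, 37 C. Readout: % change in synchrony index; loss-of-signal fit vs DMSO.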

Measured: AC50

Chain of Ratio of Nucleoli Translocation and Cytoplasm, AR (gene 367) (P10275 whole entry, looked up): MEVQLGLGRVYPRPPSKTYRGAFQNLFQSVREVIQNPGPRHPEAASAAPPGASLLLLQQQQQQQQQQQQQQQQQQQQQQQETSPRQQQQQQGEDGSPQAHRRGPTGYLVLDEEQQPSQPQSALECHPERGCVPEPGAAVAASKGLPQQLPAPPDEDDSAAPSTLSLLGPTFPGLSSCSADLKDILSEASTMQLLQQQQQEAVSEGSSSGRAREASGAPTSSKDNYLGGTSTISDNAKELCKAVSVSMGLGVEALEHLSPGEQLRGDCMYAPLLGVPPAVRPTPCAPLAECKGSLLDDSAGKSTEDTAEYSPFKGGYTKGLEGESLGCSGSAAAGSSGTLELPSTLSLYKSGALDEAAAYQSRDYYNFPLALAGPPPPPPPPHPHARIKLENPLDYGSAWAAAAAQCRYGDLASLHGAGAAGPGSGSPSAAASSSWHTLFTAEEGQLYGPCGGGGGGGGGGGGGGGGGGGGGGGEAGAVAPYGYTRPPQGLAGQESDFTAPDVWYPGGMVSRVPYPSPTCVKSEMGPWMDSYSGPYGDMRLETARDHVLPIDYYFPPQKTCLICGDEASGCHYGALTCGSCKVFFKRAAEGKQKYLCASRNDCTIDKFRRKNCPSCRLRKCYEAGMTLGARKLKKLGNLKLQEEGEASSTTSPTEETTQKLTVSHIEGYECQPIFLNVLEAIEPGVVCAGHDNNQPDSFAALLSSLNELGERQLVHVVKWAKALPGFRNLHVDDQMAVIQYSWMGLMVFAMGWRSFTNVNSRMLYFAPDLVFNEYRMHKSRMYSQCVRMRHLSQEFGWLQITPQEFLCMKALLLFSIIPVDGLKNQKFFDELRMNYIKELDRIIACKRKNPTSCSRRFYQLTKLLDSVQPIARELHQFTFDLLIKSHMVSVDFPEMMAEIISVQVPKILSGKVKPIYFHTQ
Chain of Nucleoli Translocation, AR (gene 367) (P10275 whole entry, looked up): as above

CCCCC(CC)COC(=O)c1cc(Br)c(Br)c(Br)c1Br (stereo not given)
inactive: [1] | [2] | [3] | [4]

O=S1OC[C@@H]2[C@H](CO1)[C@]1(Cl)C(Cl)=C(Cl)[C@]2(Cl)C1(Cl)Cl (stereo not given in full)
inactive: [1] | [2] | [3] | [4]

COP(=S)(OC)SCC(=O)N(C)C=O
inactive: [1] | [2] | [3] | [4]

O=[As]O
active: [5] 5.09 µM | [6] 4.47 µM

CC(=O)[O-].CC(=O)[O-].O.O.O.[Pb+2]
active: [5] 2.07 µM | [6] 12 µM

C[n+]1ccc(-c2cc[n+](C)cc2)cc1
inactive: [1] | [2] | [3] | [4] | [5]
active: [6] 50 µM

C#CCN(C)[C@H](C)Cc1ccccc1
active: [10] 8.86 µM | [12] 15 µM
not listed: [1] | [2] | [3] | [4] | [5] | [6]
inactive: all other assays above

CP(=O)(O)CC[C@H](N)C(=O)O
active: [19] 36.5 µM
inactive: [7] | [8] | [9] | [10] | [11] | [12] | [13] | [14] | [15] | [16] | [17] | [18] | [19] | [20]

CC1(C)[C@@H](C=C(Cl)Cl)[C@@H]1C(=O)O[C@@H](C#N)c1ccc(F)c(Oc2ccccc2)c1
active: [7] 2.96 µM | [8] 2.97 µM | [11] 0.842 µM | [12] 2.35 µM | [13] 1.95 µM | [14] 7.77 µM | [15] 1.28 µM | [16] 0.534 µM | [17] 1.68 µM | [18] 1.32 µM | [20] 0.512 µM
inactive: [9] | [10] | [19]

O=c1[nH]c2c(c(=O)n1C1CCCCC1)CCC2
inactive: [1] | [2] | [4]

Clc1c(Cl)c(Cl)c2c(c1Cl)Oc1c(Cl)c(Cl)c(Cl)c(Cl)c1O2
inactive: [2] | [3] | [4]

O=C(O)CNCP(=O)(O)O
not listed: [1] | [2] | [3] | [4] | [6]
inactive: all other assays above

CP(=O)(O)CCC(N)C(=O)O (stereo not given)
active: [10] 35 µM | [11] 50 µM
not listed: [1] | [2] | [3] | [4] | [5] | [6]
inactive: all other assays above

C=CCN1CC[C@]23c4c5ccc(O)c4O[C@H]2C(=O)CC[C@@]3(O)[C@H]1C5
inactive: [5]

[CH3][Sn]([CH3])[CH3]
inactive: [6]

O.O.O.O.O.[Cd+2].[Cd+2].[Cl-].[Cl-].[Cl-].[Cl-]
active: [5] 31.6 µM | [6] 14.1 µM

C[C@H](N)Cc1ccccc1
inactive: [6]
